Source: PubChem BioAssay (EPA / NIEHS)
Calls of active or inactive are those of the source. Rule for the calls: active = hit-call score of the fitted dose curve at least 0.9, where 1 is the maximum; inactive = score below 0.9.

Legend:
[1] = BSK_hDFCGF_SRB: Viability Assessment in the BioMAP Diversity Plus: hDFCGF Assay (AID 2283061); conditions: primary human foreskin fibroblasts;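 note: cells exposed to compound for 24 h before the read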
How it was run: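 Primary human foreskin fibroblasts; 24 h post-dose; fixed 10% TCA, stained 0.1% SRB, A560 read; total protein as overt cytotoxicity measure; curves fit bidirectionally vs DMSO control.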

[2] = read-out: TIMP metallopeptidase inhibitor 1 (TIMP1), TIMP1 (gene 7076); assay: BSK_hDFCGF_TIMP1: BioMAP Diversity Plus: hDFCGF Assay for TIMP metallopeptidase inhibitor 1 (TIMP1) Biomarker Activity (AID 2283062); conditions: primary human foreskin fibroblasts; actives raise or lower the signal
How it was run: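 ELISA readout of TIMP-1 from human dermal foreskin fibroblast cultures 24 h post-dosing. Curves were fitted in both directions against DMSO baseline, with SRB total-protein staining in parallel cultures as a cytotoxicity check.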

[3] = read-out: Monokine induced gamma interferon (MIG), CXCL9 (gene 4283); assay: BSK_hDFCGF_MIG: BioMAP Diversity Plus: hDFCGF Assay for Monokine induced gamma interferon (MIG) Biomarker Activity (AID 2283063); conditions: primary human foreskin fibroblasts; actives raise or lower the signal
How it was run: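 Fibroblasts (human foreskin, primary) dosed, 24 h, MIG by ELISA; fit bidirectional vs DMSO.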

[4] = read-out: Matrix Metallopeptidase 1 (MMP1), MMP1 (gene 4312); assay: BSK_hDFCGF_MMP1: BioMAP Diversity Plus: hDFCGF Assay for Matrix Metallopeptidase 1 (MMP1) Biomarker Activity (AID 2283064); conditions: primary human foreskin fibroblasts; actives raise or lower the signal
How it was run: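 hDFCGF primary fibroblasts (human foreskin); chemical added; 24 h; MMP1 by ELISA; bidirectional fit vs DMSO.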

[5] = read-out: Vascular cell adhesion molecule 1 (VCAM1), VCAM1 (gene 7412); assay: BSK_hDFCGF_VCAM1: BioMAP Diversity Plus: hDFCGF Assay for Vascular cell adhesion molecule 1 (VCAM1) Biomarker Activity (AID 2283065); conditions: primary human foreskin fibroblasts; actives raise or lower the signal;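 for AC50: VCAM-1 protein level quantified by ELISA after 24 h chemical exposure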
How it was run: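 ELISA read-out of VCAM-1 on human skin fibroblasts, 24 h post-dose; gain or loss of signal fitted bidirectionally against DMSO baseline.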

[6] = read-out: Interferon-gamma inducible Protein 10 (IP10), CXCL10 (gene 3627); assay: BSK_KF3CT_IP10: BioMAP Diversity Plus: KF3CT Assay for Interferon-gamma inducible Protein 10 (IP10) Biomarker Activity (AID 2283068); conditions: primary human keratinocytes with fibroblasts; actives raise or lower the signal
How it was run: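 Signal is secreted/surface IP-10 by ELISA in a human primary skin co-culture of keratinocytes and foreskin fibroblasts, taken 24 h post-dosing; DMSO served as negative control.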

[7] = BSK_KF3CT_SRB: Viability Assessment in the BioMAP Diversity Plus: KF3CT Assay (AID 2283069); conditions: primary human keratinocytes with fibroblasts;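 note: total protein by sulforhodamine B staining as a cytotoxicity measure; read 24 h after compound addition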
How it was run: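 Keratinocytes co-cultured with foreskin fibroblasts (human primary); chemical added, 24 h; fix 10% TCA, stain 0.1% SRB, A560. Bidirectional fit vs DMSO.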

[8] = read-out: Interleukin-1 alpha (IL1a), IL1A (gene 3552); assay: BSK_KF3CT_IL1a: BioMAP Diversity Plus: KF3CT Assay for Interleukin-1 alpha (IL1a) Biomarker Activity (AID 2283070); conditions: primary human keratinocytes with fibroblasts; actives raise or lower the signal
How it was run: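 Chemicals were dosed onto co-cultured human keratinocytes and foreskin fibroblasts, IL-1a was quantified by ELISA at 24 h, and activity was fitted in both directions relative to DMSO controls.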

[9] = read-out: TIMP metallopeptidase inhibitor 2 (TIMP2), TIMP2 (gene 7077); assay: BSK_KF3CT_TIMP2: BioMAP Diversity Plus: KF3CT Assay for TIMP metallopeptidase inhibitor 2 (TIMP2) Biomarker Activity (AID 2283071); conditions: primary human keratinocytes with fibroblasts; actives raise or lower the signal
How it was run: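 Human primary keratinocyte/foreskin fibroblast co-culture dosed with chemical and sampled at 24 h. TIMP-2 levels quantified by ELISA; bidirectional fitting against DMSO negative control as baseline.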

[10] = read-out: Transforming growth factor beta 1 (TGFb1), TGFB1 (gene 7040); assay: BSK_KF3CT_TGFb1: BioMAP Diversity Plus: KF3CT Assay for Transforming growth factor beta 1 (TGFb1) Biomarker Activity (AID 2283072); conditions: primary human keratinocytes with fibroblasts; actives raise or lower the signal
How it was run: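 Human keratinocyte plus foreskin fibroblast primary co-culture, dosed with chemical for 24 h. TGF-b1 quantified by ELISA. Activity fitted bidirectionally against DMSO negative control as baseline.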

[11] = read-out: C-C motif chemokine 2 (Homo sapiens) (UniProt P13500); assay: BSK_KF3CT_MCP1: BioMAP Diversity Plus: KF3CT Assay for Monocyte Chemoattractant Protein 1 (MCP1/CCL2) Biomarker Activity (AID 2283073); conditions: primary human keratinocytes with fibroblasts; actives raise or lower the signal
How it was run: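 KF3CT skin co-culture (keratinocytes/foreskin fibroblasts), 24 h post-dose; MCP-1 by ELISA; gain/loss of signal fit bidirectionally vs DMSO baseline.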

[12] = read-out: Matrix Metallopeptidase 9 (MMP9), MMP9 (gene 4318); assay: BSK_KF3CT_MMP9: BioMAP Diversity Plus: KF3CT Assay for Matrix Metallopeptidase 9 (MMP9) Biomarker Activity (AID 2283074); conditions: primary human keratinocytes with fibroblasts; actives raise or lower the signal;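 for AC50: MMP9 protein level quantified by ELISA in the co-culture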
How it was run: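 Human keratinocyte/foreskin fibroblast co-culture; compound added; 24 h; MMP-9 by ELISA; bidirectional fit vs DMSO baseline.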

[13] = read-out: urokinase plasminogen activator (uPA), PLAU (gene 5328); assay: BSK_KF3CT_uPA: BioMAP Diversity Plus: KF3CT Assay for urokinase plasminogen activator (uPA) Biomarker Activity (AID 2283075); conditions: primary human keratinocytes with fibroblasts; actives raise or lower the signal
How it was run: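 ELISA readout of uPA, analyzed for signal gain or loss relative to DMSO, from a human primary keratinocyte–foreskin fibroblast co-culture measured 24 h after chemical treatment.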

CD40, CD40 (gene 958) = assay: BSK_LPS_CD40: BioMAP Diversity Plus: LPS Assay for CD40 Biomarker Activity (AID 2283076); conditions: primary human HUVEC with PBMC; actives raise or lower the signal
How it was run: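 ELISA readout of CD40 in HUVEC/PBMC co-culture (BSK_LPS system), 24 h post-dosing; bidirectional curve fit, DMSO baseline; parallel SRB total-protein staining for cytotoxicity.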

[14] = read-out: E-selectin (Homo sapiens) (UniProt P16581); assay: BSK_LPS_Eselectin: BioMAP Diversity Plus: LPS Assay for Eselectin Biomarker Activity (AID 2283077); conditions: primary human HUVEC with PBMC; actives raise or lower the signal
How it was run: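 ELISA readout of E-selectin, 24 h post-dose, HUVEC + PBMC co-culture (LPS system). Gain or loss of signal vs DMSO baseline, bidirectional fit.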

[15] = read-out: Interleukin-8 (IL8), CXCL8 (gene 3576); assay: BSK_LPS_IL8: BioMAP Diversity Plus: LPS Assay for Interleukin-8 (IL8) Biomarker Activity (AID 2283078); conditions: primary human HUVEC with PBMC; actives raise or lower the signal
How it was run: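 HUVEC + PBMC co-culture, LPS-activated; test chemicals dosed, IL-8 read by ELISA at 24 h. Bidirectional curve fit vs DMSO baseline (gain or loss of signal).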

[16] = BSK_LPS_SRB: Viability Assessment in the BioMAP Diversity Plus: LPS Assay (AID 2283079); conditions: primary human HUVEC with PBMC;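 note: total protein by sulforhodamine B absorbance as a cytotoxicity measure; measured one day after compound addition; fitted in both directions against DMSO so loss or gain of signal counts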
How it was run: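 HUVEC + PBMC co-culture, LPS-stimulated; compound 24 h. 10% TCA fix, 0.1% SRB stain, A560. Bidirectional fit vs DMSO.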

[17] = read-out: Interleukin-1 alpha (IL1a), IL1A (gene 3552); assay: BSK_LPS_IL1a: BioMAP Diversity Plus: LPS Assay for Interleukin-1 alpha (IL1a) Biomarker Activity (AID 2283080); conditions: primary human HUVEC with PBMC; actives raise or lower the signal
How it was run: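 HUVEC/PBMC co-culture, LPS system; 24 h after dosing; IL-1a by ELISA; gain or loss of signal fitted bidirectionally vs DMSO baseline.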

[18] = read-out: Plasminogen activator inhibitor-1 (PAI1), SERPINE1 (gene 5054); assay: BSK_hDFCGF_PAI1: BioMAP Diversity Plus: hDFCGF Assay for Plasminogen activator inhibitor-1 (PAI1) Biomarker Activity (AID 2283066); conditions: primary human foreskin fibroblasts; actives raise or lower the signal
How it was run: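 Human foreskin fibroblasts in the hDFCGF system were dosed with compound for 24 h; PAI-1 was quantified by ELISA. Bidirectional curve fitting used DMSO as negative control and baseline.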

[19] = read-out: Intercellular Adhesion Molecule 1 (ICAM1), ICAM1 (gene 3383); assay: BSK_KF3CT_ICAM1: BioMAP Diversity Plus: KF3CT Assay for Intercellular Adhesion Molecule 1 (ICAM1) Biomarker Activity (AID 2283067); conditions: primary human keratinocytes with fibroblasts; actives raise or lower the signal
How it was run: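 ELISA readout of ICAM-1; KF3CT human skin co-culture (keratinocytes + foreskin fibroblasts), 24 h post-dose; gain/loss fit vs DMSO baseline.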

Measured: AC50

E-selectin (Homo sapiens), sequence (P16581 whole entry, looked up): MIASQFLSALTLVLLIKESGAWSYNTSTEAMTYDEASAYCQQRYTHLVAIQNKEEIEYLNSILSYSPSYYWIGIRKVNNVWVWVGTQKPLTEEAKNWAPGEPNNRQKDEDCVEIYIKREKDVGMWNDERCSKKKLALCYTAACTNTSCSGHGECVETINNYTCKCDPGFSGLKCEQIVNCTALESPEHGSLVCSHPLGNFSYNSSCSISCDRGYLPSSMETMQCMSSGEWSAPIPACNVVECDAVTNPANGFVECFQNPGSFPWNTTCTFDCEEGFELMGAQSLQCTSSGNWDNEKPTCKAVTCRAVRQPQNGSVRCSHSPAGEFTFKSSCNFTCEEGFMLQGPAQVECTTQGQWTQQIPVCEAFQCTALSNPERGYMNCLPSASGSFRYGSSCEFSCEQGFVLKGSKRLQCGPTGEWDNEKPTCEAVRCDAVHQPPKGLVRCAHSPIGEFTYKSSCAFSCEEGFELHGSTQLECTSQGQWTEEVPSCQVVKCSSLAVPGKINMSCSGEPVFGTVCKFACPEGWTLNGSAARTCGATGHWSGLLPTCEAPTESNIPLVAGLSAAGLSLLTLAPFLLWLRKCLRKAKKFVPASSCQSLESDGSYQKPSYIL

O=c1[nH]c(=O)[nH]c(=O)[nH]1
not listed: [18] | [19]
inactive: all other assays above

CC(C)c1ccc(CO)cc1
not listed: [18] | [19]
inactive: all other assays above

C[C@@H]1C[C@@H]([C@H](O)CC2CC(=O)NC(=O)C2)C(=O)[C@@H](C)C1
active: [2] 2.49 µM | [3] 4.4 µM | [4] 3.37 µM | [5] 0.915 µM | [18] 2.9 µM | [19] 7.24 µM | [6] 12.9 µM | [7] 11.6 µM | [8] 31.2 µM | [9] 8.4 µM | [10] 2.79 µM | [11] 0.991 µM | [12] 4.67 µM | [13] 13.2 µM | CD40, CD40 (gene 958) 3.35 µM | [14] 1.77 µM | [15] 6.73 µM | [16] 6.14 µM | [17] 5.63 µM

COc1cc(OC)nc(NC(=O)NS(=O)(=O)c2ncccc2C(=O)N(C)C)n1
not listed: [18] | [19]
inactive: all other assays above

COP(=S)(OC)Oc1cc(Cl)c(Cl)cc1Cl
active: [5] 25.4 µM | [9] 32.2 µM | [10] 36.3 µM
not listed: [18] | [19]
inactive: all other assays above
